These results are taken from PubChem BioAssay (EPA / NIEHS).

Results filed as inconclusive are left out. Calls of active or inactive are those of the source. The calls were made as follows, unless noted: active = hit-call score of the fitted dose curve at least 0.9, where 1 is the maximum; inconclusive = response in the unintended direction; inactive = score below 0.9.

A word on the AC50: it is the midpoint of the concentration-response curve, whichever way the signal moves.

The nature of the first test: ACEA_ER_80hr: ACEA Biosciences xCELLigence Real-Time Cell Analysis on Estrogen Receptor Agonism for Proliferation (AID 2282667). The note with it: T47D proliferation, impedance (xCELLigence), 80 h. The procedure, abridged:
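Cell-growth kinetics were measured by impedance in T47D cells treated continuously with compound (top 100 uM final, 1:4 steps, 8 points). Activity at 80 h was scored as signal gain over the DMSO baseline.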
As to `C/C=C(\C)C(=O)OC/C=C(\C)CCC=C(C)C`, the molecule was classed as inactive.
As for `NC(=O)c1c(Cl)cccc1Cl`, the half-maximal activity concentration (AC50) is 0.168 µM (active).
In the case of `CC(C)C(=O)OCC=Cc1ccccc1`, the molecule was classed as inactive.
Still for that read-out and setting: under `CCCC(O)C(CC)CO` (configuration not stated) stands “inactive”.
Turning to `CN(C)CCC=C1c2ccccc2CCc2ccccc21`, the AC50 was 0.124 µM (active).
Take `CC(=O)Oc1c(C)c(C)c2c(c1C)CC[C@@](C)(CCC[C@H](C)CCC[C@H](C)CCCC(C)C)O2`: the outcome was inactive.
Regarding `CC(C)OB(OC(C)C)OC(C)C`, the molecule was called inactive.
Consider `[Cu+]`, for which the molecule was classed as inactive.
On to `O=C(O)C(F)(F)C(F)(F)C(F)(F)C(F)(F)C(F)(F)C(F)(F)C(F)(F)C(F)F`, for which the concentration at half-maximal activity (AC50) is 14.6 µM (active).
Turning to `CN1CCc2cccc3c2[C@H]1Cc1ccc(O)c(O)c1-3`, the molecule was called inactive.
Turning to `C[N+](C)(C)CCO`, the outcome was inactive.
As for `O=[N+]([O-])c1cc(N(CCO)CCO)ccc1NCCO`, the outcome was inactive.
Still for that read-out and setting: the same measure for `CC(C)CCOC(=O)CC(C)C`: “inactive”.
Regarding `CC/C=C\CCCCCCCCCCOC(C)=O`, the outcome was inactive.
`Cc1ccccc1S`: the outcome was inactive.
With `COc1ccc2[nH]cc(CCNC(C)=O)c2c1`, the molecule was classed as inactive.
In the case of `Nc1ccn([C@H]2CC[C@@H](CO)O2)c(=O)n1`, the outcome was inactive.
Same read-out and setting: the same measure for `CC(C)(CO)CO`: “inactive”; for `COC(=O)C(C)Oc1ccc(Oc2ncc(C(F)(F)F)cc2Cl)cc1` (configuration not stated): “inactive”.
The same measure, in the same setting: under `OCCN1CCOCC1` stands “inactive”.
In the case of `C=CCS(=O)(=O)O`, the call was inactive.
As to `CCOc1ccc(NC(C)=O)cc1`, the result was inactive.
The same measure, in the same setting: the same measure for `CC(C)(C)c1cc(CCC(=O)OCCSCCOC(=O)CCc2cc(C(C)(C)C)c(O)c(C(C)(C)C)c2)cc(C(C)(C)C)c1O`: “inactive”; for `CC(C)CCCC(C)(C)O`: “inactive”.
Regarding `COc1ccccc1NC(=O)CC(C)=O`, the AC50 was 10.3 µM (active).
As for `CCCOC(=O)CC`, the result was inactive.
For the molecule `CC(=O)N(C)C`, the outcome was inactive.
On the same count and under the same terms, under `CC(=O)C1C(=O)C=C(C)OC1=O` (configuration not stated) stands “inactive”; under `CC(C)COC(=O)c1ccccc1O`, “inactive”.
Regarding `[Cl][Dy]([Cl])[Cl]`, the half-maximal activity concentration (AC50) was 0.043 µM (active).
As for `CNC(=C[N+](=O)[O-])NCCSCc1ccc(CN(C)C)o1`, the molecule was classed as inactive.
Take `CCCCC(CC)COC(=O)COc1ccc(Cl)cc1C` (configuration not stated): the call was inactive.
Regarding `CC(=O)CC(=O)N(C)C`, the outcome was inactive.

A short description of a further test: APR_HepG2_CellCycleArrest_24hr: Apredica 24-hour HepG2 Assay for Cell Cycle Arrest (AID 2282905; active = hit-call score of the fitted dose curve at least 0.9, where 1 is the maximum; inactive = score below 0.9;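 also: cell cycle arrest scored as ratio of 2N to 4N nuclear DNA content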). The note with it: imaging, actives raise or lower the signal. In a few lines:
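HepG2 cells were exposed to compounds at 0.39–200 uM (ten concentrations, duplicate) in 0.5% v/v DMSO for 24 hr. After formaldehyde fixation and Triton permeabilization, Hoechst 33342-stained nuclei were imaged at 20x; DNA content was quantified, with bidirectional fitting against DMSO.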
On to `O=C(c1ccc(OCCN2CCCCC2)cc1)c1c(-c2ccc(O)cc2)sc2cc(O)ccc12`, for which the molecule was called inactive.
As to `C[C@]12CC[C@@H]3c4ccc(O)cc4CC[C@H]3[C@@H]1CC[C@@H]2O`, the result was inactive.
In the case of `C#C[C@]1(O)CC[C@H]2[C@@H]3CCc4cc(O)ccc4[C@H]3CC[C@@]21C`, the AC50 is 36.8 µM (active).
As to `CC/C(=C(\c1ccccc1)c1ccc(OCCN(C)C)cc1)c1ccccc1`, the molecule was called inactive.
